These results are taken from PMC7862700, “An all-to-all approach to the identification of sequence-specific readers for epigenetic DNA modifications on cytosine”.

Common to all, as to assay: DAPPL (digital affinity profiling via proximity ligation, sequencing); 10 mM Tris-HCl pH 7.5, 50 mM NaCl, 1 mM DTT, 4% glycerol, room temperature, 30 min; GST-TFs on glutathione beads, 16-mer random dsDNA library, 0.1% formaldehyde crosslink after washing; high values mean tight binding
In assay [1] the target is T1, FLI1 (Homo sapiens, UniProt Q01543 1-452).
T1 sequence: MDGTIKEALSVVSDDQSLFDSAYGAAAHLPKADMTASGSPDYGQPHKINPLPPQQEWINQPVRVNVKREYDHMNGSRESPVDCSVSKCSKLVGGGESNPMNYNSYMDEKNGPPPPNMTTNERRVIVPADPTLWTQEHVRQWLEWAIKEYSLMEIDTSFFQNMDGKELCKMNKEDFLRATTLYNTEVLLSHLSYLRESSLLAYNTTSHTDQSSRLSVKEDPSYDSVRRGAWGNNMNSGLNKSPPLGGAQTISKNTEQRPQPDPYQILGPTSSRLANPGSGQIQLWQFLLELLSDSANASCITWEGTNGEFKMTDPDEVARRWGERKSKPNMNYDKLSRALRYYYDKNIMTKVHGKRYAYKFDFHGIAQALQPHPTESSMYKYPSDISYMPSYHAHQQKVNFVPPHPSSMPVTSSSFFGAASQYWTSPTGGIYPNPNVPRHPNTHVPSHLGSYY
The conditions noted are these: protein: recombinant; tags: N-terminal GST; dsDNA, one strand shown. A digest of the protocol:
(§1)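 Sequencing on an Illumina NextSeq500 followed washing, crosslinking with 0.1% formaldehyde, proximity ligation (BsaI/T4 ligase, 1 h, 37 °C) and PCR amplification of pools that had been incubated for 30 min at room temperature with 200 nmole of a random double-stranded 16-mer DNA library in Tris/NaCl/DTT/glycerol buffer. Each pool held DNA-barcoded human transcription factors, expressed in yeast as GST fusions and captured on glutathione beads, plus a tag-only sample. Binding signal is a hexamer's read frequency for a factor divided by its frequency in the tag-only sample.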

The target of assay [2] is T2, ELK1 (Homo sapiens, UniProt P19419 1-428).
T2 sequence: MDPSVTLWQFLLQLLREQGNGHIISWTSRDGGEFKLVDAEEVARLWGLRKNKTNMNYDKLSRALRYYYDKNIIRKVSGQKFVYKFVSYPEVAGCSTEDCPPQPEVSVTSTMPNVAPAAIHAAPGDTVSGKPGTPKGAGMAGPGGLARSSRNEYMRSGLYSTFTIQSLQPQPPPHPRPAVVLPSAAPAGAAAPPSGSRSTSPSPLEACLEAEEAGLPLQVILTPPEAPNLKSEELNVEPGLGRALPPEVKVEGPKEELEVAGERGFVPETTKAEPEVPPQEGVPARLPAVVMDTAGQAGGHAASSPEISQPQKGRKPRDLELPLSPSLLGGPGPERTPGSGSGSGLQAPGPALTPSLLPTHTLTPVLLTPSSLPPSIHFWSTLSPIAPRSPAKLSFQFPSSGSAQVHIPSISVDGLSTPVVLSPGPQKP
The conditions noted are these: protein: recombinant; tags: N-terminal GST; dsDNA, one strand shown. The method, boiled down: as §1

Assay [3] deals with T3, GABPA (Homo sapiens, UniProt Q06546 1-454).
T3 sequence: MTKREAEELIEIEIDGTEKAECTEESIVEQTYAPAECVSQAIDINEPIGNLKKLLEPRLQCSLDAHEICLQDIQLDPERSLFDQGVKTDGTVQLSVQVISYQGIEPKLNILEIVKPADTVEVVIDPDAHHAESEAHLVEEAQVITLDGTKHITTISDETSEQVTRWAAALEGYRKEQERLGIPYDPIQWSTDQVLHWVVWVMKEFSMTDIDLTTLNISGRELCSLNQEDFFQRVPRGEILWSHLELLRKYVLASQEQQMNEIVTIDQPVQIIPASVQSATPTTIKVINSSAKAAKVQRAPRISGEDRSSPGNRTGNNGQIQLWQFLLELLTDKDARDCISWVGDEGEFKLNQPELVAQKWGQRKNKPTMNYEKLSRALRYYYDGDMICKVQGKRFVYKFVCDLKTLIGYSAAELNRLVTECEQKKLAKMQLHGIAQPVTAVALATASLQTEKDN
The conditions noted are these: protein: recombinant; tags: N-terminal GST; dsDNA, one strand shown. A digest of the protocol: as §1

The target of assay [4] is T4, ERG (Homo sapiens, UniProt P11308 1-479).
T4 sequence: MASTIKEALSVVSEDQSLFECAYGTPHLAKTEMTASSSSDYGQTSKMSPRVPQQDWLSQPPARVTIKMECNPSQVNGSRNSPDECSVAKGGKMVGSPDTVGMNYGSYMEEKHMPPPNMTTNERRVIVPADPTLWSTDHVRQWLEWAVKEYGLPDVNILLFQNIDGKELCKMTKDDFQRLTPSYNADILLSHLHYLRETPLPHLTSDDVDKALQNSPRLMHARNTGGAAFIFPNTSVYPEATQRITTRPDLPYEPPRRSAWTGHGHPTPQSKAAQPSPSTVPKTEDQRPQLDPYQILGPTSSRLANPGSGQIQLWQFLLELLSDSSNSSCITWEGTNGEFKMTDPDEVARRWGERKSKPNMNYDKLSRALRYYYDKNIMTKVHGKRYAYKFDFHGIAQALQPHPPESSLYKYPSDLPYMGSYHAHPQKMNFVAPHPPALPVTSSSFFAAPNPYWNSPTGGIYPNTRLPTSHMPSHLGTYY
The conditions noted are these: protein: recombinant; tags: N-terminal GST; dsDNA, one strand shown. The method, boiled down: as §1

Assay [5] concerns the target ELF1 (Homo sapiens, UniProt P32519 1-619). The conditions noted are these: protein: recombinant; tags: N-terminal GST; dsDNA, one strand shown. A digest of the protocol: as §1
In assay [6] the target is T5, EHF (Homo sapiens, UniProt Q9NZC4 1-300).
T5 sequence: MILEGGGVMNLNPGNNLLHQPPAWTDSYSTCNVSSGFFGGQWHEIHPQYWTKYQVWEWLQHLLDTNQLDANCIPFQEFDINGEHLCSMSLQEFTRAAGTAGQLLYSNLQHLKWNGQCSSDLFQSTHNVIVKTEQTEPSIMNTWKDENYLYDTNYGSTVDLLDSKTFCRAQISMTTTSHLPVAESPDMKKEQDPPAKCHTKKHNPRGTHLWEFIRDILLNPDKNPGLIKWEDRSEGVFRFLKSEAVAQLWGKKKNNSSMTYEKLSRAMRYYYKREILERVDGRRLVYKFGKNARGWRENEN
The conditions noted are these: protein: recombinant; tags: N-terminal GST; dsDNA, one strand shown. The method, boiled down:
as §1

Assay [7] deals with SPI1 (Homo sapiens, UniProt P17947 1-270). The conditions noted are these: protein: recombinant; tags: N-terminal GST; dsDNA, one strand shown. The method, boiled down:
as §1

Assay [8] deals with SPIB (Homo sapiens, UniProt Q01892 1-262). The conditions noted are these: protein: recombinant; tags: N-terminal GST; dsDNA, one strand shown. A digest of the protocol:
as §1

In assay [9] the target is T6, FEV (Homo sapiens, UniProt Q99581 1-238).
T6 sequence: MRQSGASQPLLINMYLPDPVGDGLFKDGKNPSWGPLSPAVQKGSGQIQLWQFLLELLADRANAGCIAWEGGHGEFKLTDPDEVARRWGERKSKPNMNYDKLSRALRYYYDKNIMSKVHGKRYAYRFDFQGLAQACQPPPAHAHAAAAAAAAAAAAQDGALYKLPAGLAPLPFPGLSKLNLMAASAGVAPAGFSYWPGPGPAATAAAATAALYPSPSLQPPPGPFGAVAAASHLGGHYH
The conditions noted are these: protein: recombinant; tags: N-terminal GST; dsDNA, one strand shown. The method, boiled down:
as §1

In assay [10] the target is ETV5 (Homo sapiens, UniProt P41161 1-510). The conditions noted are these: protein: recombinant; tags: N-terminal GST; dsDNA, one strand shown. A digest of the protocol: as §1
Chain of ETV5 (P41161 whole entry): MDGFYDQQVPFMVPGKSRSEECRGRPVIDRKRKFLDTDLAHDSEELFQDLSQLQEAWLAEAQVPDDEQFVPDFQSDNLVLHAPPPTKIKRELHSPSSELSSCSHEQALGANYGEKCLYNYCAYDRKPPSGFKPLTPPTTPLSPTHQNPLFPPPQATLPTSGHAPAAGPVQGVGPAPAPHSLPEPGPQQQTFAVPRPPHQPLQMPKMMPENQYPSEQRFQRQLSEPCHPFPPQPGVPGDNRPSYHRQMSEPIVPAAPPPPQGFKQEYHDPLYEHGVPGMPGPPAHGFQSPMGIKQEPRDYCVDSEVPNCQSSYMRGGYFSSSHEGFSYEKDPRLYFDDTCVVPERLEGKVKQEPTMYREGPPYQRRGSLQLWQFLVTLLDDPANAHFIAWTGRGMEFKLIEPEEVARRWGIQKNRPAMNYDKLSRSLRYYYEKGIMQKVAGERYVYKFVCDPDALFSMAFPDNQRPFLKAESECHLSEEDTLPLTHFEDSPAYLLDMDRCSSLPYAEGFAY
The target in assay [11] is HSF1 (Homo sapiens, UniProt Q00613 1-529). The conditions noted are these: protein: recombinant; tags: N-terminal GST; chain copies: 3; dsDNA, one strand shown. A digest of the protocol: as §1
Chain of HSF1 (Q00613 whole entry): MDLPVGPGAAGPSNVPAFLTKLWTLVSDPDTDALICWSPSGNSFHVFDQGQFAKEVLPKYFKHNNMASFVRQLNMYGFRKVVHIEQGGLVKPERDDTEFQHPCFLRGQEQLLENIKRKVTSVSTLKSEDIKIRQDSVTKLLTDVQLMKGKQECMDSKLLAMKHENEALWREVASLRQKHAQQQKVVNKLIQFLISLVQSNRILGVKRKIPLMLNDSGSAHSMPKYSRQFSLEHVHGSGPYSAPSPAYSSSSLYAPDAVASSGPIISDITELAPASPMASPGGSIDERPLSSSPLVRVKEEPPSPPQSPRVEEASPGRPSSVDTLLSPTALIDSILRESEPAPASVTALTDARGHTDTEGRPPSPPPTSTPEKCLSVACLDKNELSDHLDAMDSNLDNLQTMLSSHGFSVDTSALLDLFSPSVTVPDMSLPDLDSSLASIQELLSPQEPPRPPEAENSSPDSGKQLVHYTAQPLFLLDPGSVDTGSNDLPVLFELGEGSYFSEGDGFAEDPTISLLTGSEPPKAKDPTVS
The target of assay [12] is T7, SPIC (Homo sapiens, UniProt Q8N5J4 1-248).
T7 sequence: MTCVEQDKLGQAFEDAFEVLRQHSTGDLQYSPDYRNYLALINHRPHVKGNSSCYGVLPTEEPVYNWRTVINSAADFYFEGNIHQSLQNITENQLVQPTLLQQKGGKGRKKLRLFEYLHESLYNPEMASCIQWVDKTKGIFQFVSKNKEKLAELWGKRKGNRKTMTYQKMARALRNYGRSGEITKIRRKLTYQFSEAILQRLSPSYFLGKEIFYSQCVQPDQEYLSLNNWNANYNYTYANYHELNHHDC
The conditions noted are these: protein: recombinant; tags: N-terminal GST; dsDNA, one strand shown. A digest of the protocol:
as §1

Assay [13] deals with ELF4 (Homo sapiens, UniProt Q99607 1-663). The conditions noted are these: protein: recombinant; tags: N-terminal GST; dsDNA, one strand shown. A digest of the protocol:
as §1

In assay [14] the target is T8, ELK4 (Homo sapiens, UniProt P28324-2 1-405).
T8 sequence: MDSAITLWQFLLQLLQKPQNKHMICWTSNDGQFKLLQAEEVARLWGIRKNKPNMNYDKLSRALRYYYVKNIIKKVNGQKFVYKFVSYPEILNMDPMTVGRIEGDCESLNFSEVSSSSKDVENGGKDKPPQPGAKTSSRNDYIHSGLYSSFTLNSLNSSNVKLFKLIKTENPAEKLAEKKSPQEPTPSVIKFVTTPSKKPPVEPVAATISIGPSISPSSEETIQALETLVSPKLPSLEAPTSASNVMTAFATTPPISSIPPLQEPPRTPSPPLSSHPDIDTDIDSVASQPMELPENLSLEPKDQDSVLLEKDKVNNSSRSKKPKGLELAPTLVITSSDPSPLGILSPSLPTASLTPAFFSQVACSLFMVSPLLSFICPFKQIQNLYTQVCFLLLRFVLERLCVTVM
The conditions noted are these: protein: recombinant; tags: N-terminal GST; dsDNA, one strand shown. A digest of the protocol:
as §1

In assay [15] the target is T9, ETV2 (Homo sapiens, UniProt O00321 1-342).
T9 sequence: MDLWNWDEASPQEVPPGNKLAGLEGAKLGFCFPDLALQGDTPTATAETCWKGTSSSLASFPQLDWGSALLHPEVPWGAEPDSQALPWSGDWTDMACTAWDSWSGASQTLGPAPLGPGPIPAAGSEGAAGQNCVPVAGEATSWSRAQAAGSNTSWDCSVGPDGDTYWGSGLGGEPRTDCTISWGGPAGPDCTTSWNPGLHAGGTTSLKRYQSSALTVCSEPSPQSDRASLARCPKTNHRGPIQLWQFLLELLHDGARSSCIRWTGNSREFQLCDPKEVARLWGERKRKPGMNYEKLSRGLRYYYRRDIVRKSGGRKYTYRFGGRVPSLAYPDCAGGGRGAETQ
The conditions noted are these: protein: recombinant; tags: N-terminal GST; dsDNA, one strand shown. The method, boiled down:
as §1

Assay [16] addresses T10, ELF3 (Homo sapiens, UniProt P78545 1-371).
T10 sequence: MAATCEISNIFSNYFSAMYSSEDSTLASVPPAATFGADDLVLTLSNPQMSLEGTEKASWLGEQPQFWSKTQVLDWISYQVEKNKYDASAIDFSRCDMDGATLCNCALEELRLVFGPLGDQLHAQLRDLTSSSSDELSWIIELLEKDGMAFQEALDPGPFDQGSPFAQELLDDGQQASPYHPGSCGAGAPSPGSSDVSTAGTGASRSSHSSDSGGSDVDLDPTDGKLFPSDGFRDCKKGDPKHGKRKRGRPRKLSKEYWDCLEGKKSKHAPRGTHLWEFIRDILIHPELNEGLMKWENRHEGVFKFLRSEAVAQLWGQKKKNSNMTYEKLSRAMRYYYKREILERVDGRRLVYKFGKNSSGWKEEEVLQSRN
The conditions noted are these: protein: recombinant; tags: N-terminal GST; dsDNA, one strand shown. A digest of the protocol:
as §1

The target of assay [17] is CRX (Homo sapiens, UniProt O43186 1-299). The conditions noted are these: protein: recombinant; tags: N-terminal GST; dsDNA, one strand shown. The method, boiled down:
as §1

In assay [18] the target is ETV1 (Homo sapiens, UniProt P50549 1-477). The conditions noted are these: protein: recombinant; tags: N-terminal GST; dsDNA, one strand shown. A digest of the protocol: as §1
Chain of ETV1 (P50549 whole entry): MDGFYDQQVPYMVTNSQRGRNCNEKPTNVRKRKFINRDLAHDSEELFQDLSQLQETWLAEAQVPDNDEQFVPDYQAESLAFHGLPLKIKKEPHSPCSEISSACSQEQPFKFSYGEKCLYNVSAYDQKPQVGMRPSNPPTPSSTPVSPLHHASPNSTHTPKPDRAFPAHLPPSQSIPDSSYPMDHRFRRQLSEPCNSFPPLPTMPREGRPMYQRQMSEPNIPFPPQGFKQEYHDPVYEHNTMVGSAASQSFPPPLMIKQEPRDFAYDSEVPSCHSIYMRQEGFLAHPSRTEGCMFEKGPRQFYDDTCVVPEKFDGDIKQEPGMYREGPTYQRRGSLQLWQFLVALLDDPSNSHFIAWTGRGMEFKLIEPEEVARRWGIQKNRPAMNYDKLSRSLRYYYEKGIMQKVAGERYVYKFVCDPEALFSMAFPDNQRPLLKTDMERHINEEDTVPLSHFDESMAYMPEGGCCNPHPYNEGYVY

Chain of CRX (O43186 whole entry): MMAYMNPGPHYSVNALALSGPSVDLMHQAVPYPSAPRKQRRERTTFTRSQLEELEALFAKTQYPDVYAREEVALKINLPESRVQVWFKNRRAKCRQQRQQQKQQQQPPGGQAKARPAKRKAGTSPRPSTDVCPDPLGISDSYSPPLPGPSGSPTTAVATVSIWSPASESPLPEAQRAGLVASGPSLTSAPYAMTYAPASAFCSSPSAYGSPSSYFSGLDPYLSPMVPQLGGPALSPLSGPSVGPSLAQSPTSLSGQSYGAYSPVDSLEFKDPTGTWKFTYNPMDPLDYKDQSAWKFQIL
Chain of ELF4 (Q99607 whole entry): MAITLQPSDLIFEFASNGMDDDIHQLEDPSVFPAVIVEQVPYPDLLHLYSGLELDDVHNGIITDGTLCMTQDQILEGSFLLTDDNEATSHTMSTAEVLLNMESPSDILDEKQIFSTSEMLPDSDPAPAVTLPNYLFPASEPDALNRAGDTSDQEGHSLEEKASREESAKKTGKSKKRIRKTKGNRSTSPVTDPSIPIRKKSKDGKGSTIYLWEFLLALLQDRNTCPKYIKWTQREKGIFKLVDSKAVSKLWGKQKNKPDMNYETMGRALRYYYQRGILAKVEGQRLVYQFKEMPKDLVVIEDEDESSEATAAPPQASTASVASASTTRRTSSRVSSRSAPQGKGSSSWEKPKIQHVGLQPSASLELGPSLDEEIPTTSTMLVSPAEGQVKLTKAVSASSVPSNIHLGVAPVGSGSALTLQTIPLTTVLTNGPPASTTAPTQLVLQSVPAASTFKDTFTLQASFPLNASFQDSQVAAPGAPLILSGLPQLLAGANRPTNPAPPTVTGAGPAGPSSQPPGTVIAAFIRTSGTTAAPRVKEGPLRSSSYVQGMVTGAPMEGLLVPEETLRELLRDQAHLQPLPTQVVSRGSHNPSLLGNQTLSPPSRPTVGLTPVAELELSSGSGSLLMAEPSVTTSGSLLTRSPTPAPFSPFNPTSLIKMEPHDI
Chain of ELF1 (P32519 whole entry): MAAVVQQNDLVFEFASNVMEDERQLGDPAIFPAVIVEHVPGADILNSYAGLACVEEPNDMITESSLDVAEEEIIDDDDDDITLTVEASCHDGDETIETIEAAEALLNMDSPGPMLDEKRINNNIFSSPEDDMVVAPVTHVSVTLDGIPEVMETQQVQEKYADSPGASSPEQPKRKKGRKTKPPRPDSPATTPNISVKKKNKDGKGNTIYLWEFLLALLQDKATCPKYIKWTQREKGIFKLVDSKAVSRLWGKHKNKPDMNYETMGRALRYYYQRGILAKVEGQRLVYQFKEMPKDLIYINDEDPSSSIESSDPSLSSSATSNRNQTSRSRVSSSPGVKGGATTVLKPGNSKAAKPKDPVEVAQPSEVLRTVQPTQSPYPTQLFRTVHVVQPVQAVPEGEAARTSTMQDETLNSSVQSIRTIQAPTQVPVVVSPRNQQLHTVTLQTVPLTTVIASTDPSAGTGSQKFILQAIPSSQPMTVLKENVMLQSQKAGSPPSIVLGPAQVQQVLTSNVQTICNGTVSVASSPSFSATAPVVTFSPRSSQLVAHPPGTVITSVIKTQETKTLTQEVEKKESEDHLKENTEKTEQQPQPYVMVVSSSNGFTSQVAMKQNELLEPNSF
Chain of SPIB (Q01892 whole entry): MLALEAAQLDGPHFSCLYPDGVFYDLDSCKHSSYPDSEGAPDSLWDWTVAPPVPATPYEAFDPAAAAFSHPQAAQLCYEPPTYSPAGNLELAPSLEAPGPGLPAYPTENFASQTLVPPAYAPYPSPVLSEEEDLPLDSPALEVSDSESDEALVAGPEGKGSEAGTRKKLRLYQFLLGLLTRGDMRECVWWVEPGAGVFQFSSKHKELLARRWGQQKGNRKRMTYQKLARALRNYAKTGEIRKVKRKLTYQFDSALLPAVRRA

Consider CGAAAG, for which the binding signal is 1.15 fold enrichment (6-mer frequency, TF over GST control) in [1]; 1.13 fold enrichment (6-mer frequency, TF over GST control) in assay [2]; 1.08 fold enrichment (6-mer frequency, TF over GST control) in [3]; 1.04 fold enrichment (6-mer frequency, TF over GST control) in assay [4]; 1.09 fold enrichment (6-mer frequency, TF over GST control) in assay [5]; 1.01 fold enrichment (6-mer frequency, TF over GST control) in [6]. Moreover, the binding signal in assay [7] is 1.16 fold enrichment (6-mer frequency, TF over GST control); in assay [8] it was 1.06 fold enrichment (6-mer frequency, TF over GST control); in assay [9] it was 1.04 fold enrichment (6-mer frequency, TF over GST control); in assay [10], 1.1 fold enrichment (6-mer frequency, TF over GST control); in assay [11], 1.81 fold enrichment (6-mer frequency, TF over GST control); in assay [12], 1.03 fold enrichment (6-mer frequency, TF over GST control). In addition, the binding signal in assay [13] is 1.06 fold enrichment (6-mer frequency, TF over GST control); in assay [14], 1.09 fold enrichment (6-mer frequency, TF over GST control); in assay [15], 1.13 fold enrichment (6-mer frequency, TF over GST control); in [16], 1.21 fold enrichment (6-mer frequency, TF over GST control); in assay [17] it was 1.11 fold enrichment (6-mer frequency, TF over GST control); in assay [18], 1.01 fold enrichment (6-mer frequency, TF over GST control).
